Measured values taken from PubChem BioAssay (NCATS).
Records with an inconclusive call do not appear. Entries that show only a call come without a potency. Active and inactive are the calls of the source. The call rests on the fitted dose curve; in most records, active means well fitted activation curve with a large enough effect; inconclusive means small, poorly fitted or top-dose-only effect; inactive means flat fitted curve, though single readings scatter.

biological target: D(1A) dopamine receptor (Homo sapiens) (UniProt P21728); assay: HTS Assay for Allosteric Agonists of the Human D1 Dopamine Receptor: Primary Screen for Agonists (AID 488981); settings: Inducible HEK293 T-REx D1 cells, calcium-flux fluorescence, 180 s kinetic; series mostly up to 41.8 µM
Sequence (P21728 whole entry, looked up): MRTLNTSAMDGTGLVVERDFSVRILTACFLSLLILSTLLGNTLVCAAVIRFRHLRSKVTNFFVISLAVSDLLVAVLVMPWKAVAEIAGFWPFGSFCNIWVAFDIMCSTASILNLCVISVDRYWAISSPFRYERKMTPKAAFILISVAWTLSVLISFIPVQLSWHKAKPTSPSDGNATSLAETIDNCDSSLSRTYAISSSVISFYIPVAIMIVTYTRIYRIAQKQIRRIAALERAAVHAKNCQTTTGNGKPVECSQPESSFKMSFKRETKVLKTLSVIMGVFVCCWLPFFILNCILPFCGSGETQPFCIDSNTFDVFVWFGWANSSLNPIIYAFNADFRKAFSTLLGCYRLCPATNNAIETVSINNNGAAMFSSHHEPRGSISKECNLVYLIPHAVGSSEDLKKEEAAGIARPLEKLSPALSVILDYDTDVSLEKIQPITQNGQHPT
From the text: Dopamine receptors (DARs) are involved in the etiology and/or therapy of a number of neuropsychiatric and endocrine disorders. For instance, all receptor-based antiparkinsonian drugs work via stimulating the […] DAR subtype whereas all FDA-approved antipsychotic agents are antagonists of this receptor. […] There are three different types of allosteric modulators that we are seeking, two of which will stimulate or augment receptor signaling, allosteric agonists and potentiators, while the third, allosteric antagonists, will attenuate receptor signaling. The present primary screening assay measures compound agonism by tracking calcium flux in a […], inducible Hek293 Trex D1 cell line.
Freshly passaged cells are plated in 1536 well black, clear bottom plates at a density of 4000 cells/well in 3 ul of complete media containing 1x tetracycline inducer. After an overnight incubation at 30 C in 5% CO2, cells are loaded with 2 ul of the no wash Calcium Assay Kit (ABD Bioquest) and incubated at room temperature for 30 to 90 minutes. A 10 cycle (1 second/cycle) baseline measurement is taken and then the FDSS online 1536 pintool delivers 23 nl of compound library (as well as dopamine controls) to the plate. The plate is measured for kinetically at 1 cycle/sec for 180 seconds and is considered to be the agonist portion of the assay (eg, compounds which activate a positive calcium response during this portion are flagged as potential agonists). Following the 180 second read, 1 ul of an EC20 of dopamine is delivered by an onboard pipette head. Measurements are taken kinetically for an additional 180 seconds.

Structure (SMILES)	Potency
CC(C(=O)O)c1cccc(C(=O)c2ccccc2)c1 (stereo not given)	inactive
O=C(c1ccc(F)cc1)C1CCN(CCn2c(=O)[nH]c3ccccc3c2=O)CC1	inactive
Cc1ccc(C(=O)Nc2ccc(S(=O)(=O)O)c3cc(S(=O)(=O)O)cc(S(=O)(=O)O)c23)cc1NC(=O)c1cccc(NC(=O)Nc2cccc(C(=O)Nc3cc(C(=O)Nc4ccc(S(=O)(=O)O)c5cc(S(=O)(=O)O)cc(S(=O)(=O)O)c45)ccc3C)c2)c1	inactive
C[C@](N)(Cc1ccc(O)c(O)c1)C(=O)O	inactive
CC(C)NCC(O)COc1ccc(CCOCC2CC2)cc1 (stereo not given)	inactive
CN1C(C(=O)Nc2ccccn2)=C(O)c2ccccc2S1(=O)=O	inactive
OCCN1CCN(CCCN2c3ccccc3Sc3ccc(C(F)(F)F)cc32)CC1	inactive
Clc1ccccc1C(c1ccccc1)(c1ccccc1)n1ccnc1	inactive
CC12CC3CC(C)(C1)CC(N)(C3)C2	inactive
Cc1cc(C(C)(C)C)cc(C)c1CC1=NCCN1	inactive
Cn1c(=O)c2[nH]cnc2n(C)c1=O	inactive
COc1ccc2c(c1)c(CC(=O)O)c(C)n2C(=O)c1ccc(Cl)cc1	inactive
CCOC(=O)Nc1ccc(NCc2ccc(F)cc2)nc1N	inactive
NS(=O)(=O)c1cc2c(cc1Cl)NCNS2(=O)=O	inactive
CN(Cc1cnc2nc(N)nc(N)c2n1)c1ccc(C(=O)N[C@@H](CCC(=O)O)C(=O)O)cc1	inactive
O=c1[nH]cc(F)c(=O)[nH]1	inactive
O=c1c(O)c(-c2ccc(O)c(O)c2)oc2cc(O)cc(O)c12	inactive
O=C(C1CCCCC1)N1CC(=O)N2CCc3ccccc3C2C1 (stereo not given)	inactive
N[C@@H](Cc1c[nH]c2ccc(O)cc12)C(=O)O	inactive
CN1CCC(=C2c3ccccc3CC(=O)c3sccc32)CC1	inactive

Structure (SMILES)	Potency
O=C(c1ccc(OCCN2CCCCC2)cc1)c1c(-c2ccc(O)cc2)sc2cc(O)ccc12	inactive
Cc1cn([C@H]2C[C@H](N=[N+]=[N-])[C@@H](CO)O2)c(=O)[nH]c1=O	inactive
CCCNCC(O)COc1ccccc1C(=O)CCc1ccccc1 (stereo not given)	inactive
O=C1Cc2cc(CCN3CCN(c4nsc5ccccc45)CC3)c(Cl)cc2N1	inactive
CC1COc2c(N3CCN(C)CC3)c(F)cc3c(=O)c(C(=O)O)cn1c23 (stereo not given)	inactive
CS(=O)(=O)Nc1ccc([N+](=O)[O-])cc1Oc1ccccc1	inactive
CC(CCc1ccc(O)cc1)NCCc1ccc(O)c(O)c1 (stereo not given)	inactive
CN(C)CCOC(c1ccccc1)c1ccccc1	inactive
CN(C)c1nc(N(C)C)nc(N(C)C)n1	inactive
NC(CO)C(=O)NNCc1ccc(O)c(O)c1O (stereo not given)	inactive
CC[N+](CC)(CC)CCOc1cccc(OCC[N+](CC)(CC)CC)c1OCC[N+](CC)(CC)CC	inactive
CN(C)CCCN1c2ccccc2CCc2ccc(Cl)cc21	inactive
CCN1CCCC1CNC(=O)c1cc(S(=O)(=O)CC)c(N)cc1OC (stereo not given)	inactive
Clc1ccc2nsnc2c1NC1=NCCN1	inactive
COc1ccccc1OCC(O)CN1CCN(CC(=O)Nc2c(C)cccc2C)CC1 (stereo not given)	inactive
CN1C2CCC1CC(OC(=O)C(CO)c1ccccc1)C2 (stereo not given)	inactive
COc1ccc(CCN(C)CCCC(C#N)(c2ccc(OC)c(OC)c2)C(C)C)cc1OC (stereo not given)	inactive
Nc1nnc(-c2cccc(Cl)c2Cl)c(N)n1	inactive
Clc1ccc(C(c2ccccc2Cl)C(Cl)Cl)cc1 (stereo not given)	inactive
COc1cc2nc(N3CCN(C(=O)c4ccco4)CC3)nc(N)c2cc1OC	inactive
